In all, about 33,000 sequences were measured (“E-score (-0.5 to 0.5)”: median about -0.056, highest 2% from about 0.38 on). The sample as a whole holds a higher share of the highest values than the screen did.
The sequences below were run against Stb4 (UniProt P50104) (assay: PBM E-score (8-mer binding enrichment) (E-score (-0.5 to 0.5)); higher = stronger / more preferred TF binding). Details: protein concentration: 200 nM; construct: GST-DNA-binding domain.
Summary of the method: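 E-scores (a modified Wilcoxon-Mann-Whitney statistic) were assigned by the Universal PBM Analysis Suite to every ungapped eight-base word pooled with its reverse complement. The input came from universal all-10-mer Agilent arrays made double-stranded by primer extension and probed with GST-tagged yeast transcription factors at about 100-200 nM. Fluorescent anti-GST detected bound protein, and masliner normalised the scans.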

UniProt P50104, sequence (P50104 whole entry, the tested form may be a part): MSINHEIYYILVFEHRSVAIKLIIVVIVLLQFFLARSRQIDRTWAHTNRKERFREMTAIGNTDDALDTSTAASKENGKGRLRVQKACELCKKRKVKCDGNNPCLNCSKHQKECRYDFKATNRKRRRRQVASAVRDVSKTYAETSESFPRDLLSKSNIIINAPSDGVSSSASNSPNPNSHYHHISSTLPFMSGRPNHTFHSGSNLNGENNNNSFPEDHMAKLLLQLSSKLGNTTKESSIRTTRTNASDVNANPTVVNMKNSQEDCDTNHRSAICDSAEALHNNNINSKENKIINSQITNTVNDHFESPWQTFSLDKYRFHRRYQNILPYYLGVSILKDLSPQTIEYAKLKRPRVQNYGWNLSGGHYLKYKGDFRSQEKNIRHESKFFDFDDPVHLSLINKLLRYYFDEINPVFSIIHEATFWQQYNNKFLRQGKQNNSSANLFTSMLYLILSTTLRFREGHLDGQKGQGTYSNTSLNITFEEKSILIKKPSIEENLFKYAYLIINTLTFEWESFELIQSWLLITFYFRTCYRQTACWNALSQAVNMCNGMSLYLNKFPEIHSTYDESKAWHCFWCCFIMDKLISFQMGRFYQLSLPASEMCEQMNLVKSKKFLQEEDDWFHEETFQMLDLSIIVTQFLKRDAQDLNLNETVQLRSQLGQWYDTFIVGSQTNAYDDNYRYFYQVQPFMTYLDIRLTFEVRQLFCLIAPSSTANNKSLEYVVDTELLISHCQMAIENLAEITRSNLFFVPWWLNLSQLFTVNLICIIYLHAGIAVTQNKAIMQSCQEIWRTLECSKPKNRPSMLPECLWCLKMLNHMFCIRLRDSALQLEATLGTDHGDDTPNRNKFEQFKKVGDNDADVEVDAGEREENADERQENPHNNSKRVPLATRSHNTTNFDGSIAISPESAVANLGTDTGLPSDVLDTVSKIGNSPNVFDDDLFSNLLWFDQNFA

Row | Sequence | PBM E-score
1 | AGGAACCG | 0.263
2 | TATTCCGA | 0.462
3 | GTATCCCA | -0.0937
4 | CGCTCGTA | -0.176
5 | TCGGAAGA | 0.455
6 | GATTCCCA | -0.109
7 | GATAGTTA | 0.0424
8 | GTTTCCAA | -0.1
9 | CAACACAG | -0.278
10 | AATCCGGT | 0.246
11 | GTCTAGTA | -0.11
12 | CCGAAAGA | 0.388
13 | AACTTGCC | 0.139
14 | CTAAATCC | 0.205
15 | GGTGCCGA | 0.402
16 | GACCGCGA | 0.0256
17 | AAACTCGT | -0.228
18 | AAAGGGGA | -0.22
19 | CGGATACA | 0.433
20 | CCCTCGGA | 0.464
21 | GGCAAGTA | 0.0793
22 | GACCGCTA | 0.0181
23 | AGATTTAG | -0.0774
24 | GATTGAGA | -0.0336
25 | CCGTCGGC | 0.329

Row | Sequence | PBM E-score
26 | CAATCCGC | 0.191
27 | GCGCTGAC | -0.0933
28 | CGGAAATC | 0.366
29 | CCGGTATA | 0.214
30 | AGCGGATG | 0.275
31 | CCAAGTAC | -0.196
32 | CCGATCCA | 0.238
33 | CCTGTATC | 0.011
34 | ATACCCGA | 0.476
35 | CGTCTTGC | 0.125
36 | ATGCAGAG | -0.146
37 | ACTCGGGC | 0.263
38 | CGGATCCA | 0.36
39 | CACGGTGG | -0.061
40 | AAGGCCAA | -0.173
41 | ACGACGTC | -0.148
42 | TGCGAGCA | -0.165
43 | TGACGAAA | -0.207
44 | CACGGAAA | 0.352
45 | GGCACAAA | 0.104
46 | CTTGCCGC | 0.18
47 | AGGTTCAT | -0.128
48 | ACTTATCT | -0.211
49 | CCTAGGGC | -0.153
50 | ACGAGCTA | -0.221

Row | Sequence | PBM E-score
51 | GGGAAGAA | 0.0883
52 | CCGGTAAA | 0.312
53 | GAATCCGC | 0.206
54 | ATCGGCTA | 0.403
55 | CAATTTCG | 0.0914
56 | AGTTCGGC | 0.357
57 | GACGTTGC | -0.00479
58 | GCATCCGC | 0.295
59 | AGGGCTGC | -0.134
60 | AAACCCGC | 0.246
61 | CATCCGTA | 0.329
62 | GAGGAGTA | -0.00803
63 | ATCTCGCG | -0.0115
64 | CACGGGAC | 0.214
65 | GGGATCAC | -0.0541
66 | AGCTGCAA | -0.0718
67 | CCTTTGTC | -0.141
68 | AACGTCGC | -0.129
69 | TCGCATAA | -0.0545
70 | CACCGGAC | 0.215
71 | ATTCATCC | 0.202
72 | CTCCCAAG | -0.114
73 | ACTTTCCC | 0.121
74 | CGGGCCGA | 0.435
75 | CCGAGCGA | 0.403

Row | Sequence | PBM E-score
76 | ACGGGCCT | 0.0389
77 | AAGAGTGG | -0.179
78 | CGGAAACG | 0.384
79 | CCTTCTTA | -0.143
80 | CGGCGATA | 0.277
81 | CCGGAAAA | 0.441
82 | CGATTCTC | 0.0534
83 | ATCCGGCC | 0.394
84 | CGCCGGAC | 0.146
85 | GGGCGGAA | 0.308
86 | CGTCCCGC | 0.248
87 | GGCAGGCA | 0.0342
88 | CCGAACTA | 0.395
89 | ACGGGTCA | 0.0265
90 | CCGTGAAA | 0.145
91 | GAACCGAC | 0.286
92 | TCCCGGAA | 0.407
93 | GGGAATCA | 0.0543
94 | ACGTCGGA | 0.389
95 | AGTCCCGG | 0.304
96 | CGCTCGTC | -0.19
97 | AAATCCGA | 0.396
98 | GAAATAGC | 0.0755
99 | CCCTCGCA | -0.0413
100 | CAGGATAC | -0.198

Row | Sequence | PBM E-score
101 | AGCCGGAC | 0.239
102 | GTCGAGAC | 0.0445
103 | ACCGGACT | 0.252
104 | ATGTCGGC | 0.138
105 | AGGATATA | -0.0497
106 | GCTGACGA | -0.346
107 | CCTCCCCA | -0.0256
108 | AGTTTAAT | -0.111
109 | AGCCGACC | 0.293
110 | CTCGGACC | 0.412
111 | TGCCGGCA | 0.296
112 | AAGATCCC | 0.126
113 | GGCATGCC | 0.156
114 | ATACCTCC | -0.0529
115 | GCACGGAA | 0.327
116 | ATTATGGG | -0.0331
117 | CCGAGAGC | 0.388
118 | TAACCGAA | 0.431
119 | ATCCTAGG | -0.0251
120 | CCCGGAGA | 0.318
121 | ACATATAA | -0.0928
122 | CGGACCTC | 0.124
123 | ATACGAGC | -0.141
124 | ACCTACGA | -0.199
125 | GCCCGGAA | 0.423

Row | Sequence | PBM E-score
126 | GCGAGCCC | -0.0138
127 | AAGAATAT | 0.0558
128 | ACTCTAGG | -0.212
129 | ATGCCGTG | 0.00847
130 | CACCGAAC | 0.224
131 | CGGGTATC | 0.404
132 | CGATGGTC | -0.158
133 | ACCGGATA | 0.388
134 | GTCCTCCA | -0.138
135 | ATTATCTC | 0.0642
136 | CCGGCCCG | 0.392
137 | CGGATAGC | 0.394
138 | CCTATATA | -0.103
139 | TGCTAAAA | -0.205
140 | ATCACGAC | -0.123
141 | ACGAGGGA | -0.0722
142 | CAAAATAC | -0.00837
143 | CAGCGGTC | -0.186
144 | GTCGTCCA | -0.096
145 | CCGTTCCC | 0.273
146 | CGCATCCA | -0.126
147 | CCGCGATC | 0.142
148 | ACCGAAAA | 0.337
149 | ATCGGGAG | 0.367
150 | GACCGAAA | 0.255

Row | Sequence | PBM E-score
151 | AGGAAGCA | -0.109
152 | ATCGACGC | -0.126
153 | AGATAGTG | -0.0913
154 | ATAGCGGG | 0.0172
155 | ACTGAGTC | -0.0516
156 | CAGAGGCC | -0.204
157 | CCCCGATA | 0.145
158 | GATTTTAC | 0.0329
159 | CGCTCGGA | 0.463
160 | CCGGAACA | 0.431
161 | GAGCCTGC | -0.0113
162 | GGCCGGAA | 0.371
163 | AAGGCTAG | -0.127
164 | CCGGTCCG | 0.389
165 | CACGAGGC | -0.131
166 | CGAAATGC | 0.124
167 | GCCCGGTA | 0.263
168 | GCGACGGA | 0.245
169 | GGTTCCCA | -0.0962
170 | CCTATGAG | -0.227
171 | CATACGGG | 0.152
172 | CGGACCGA | 0.419
173 | GCTCCCGA | 0.41
174 | AGGTTCCG | 0.383
175 | GGACTTCA | -0.0404

Row | Sequence | PBM E-score
176 | CATATCCG | 0.403
177 | TACCCGAA | 0.476
178 | GTTCCGAA | 0.479
179 | ATTAGCCA | -0.26
180 | CGGTCGGC | 0.318
181 | TAGCCGGA | 0.384
182 | CAGCCGAG | 0.409
183 | ACCCCGAT | 0.266
184 | ACTGCCGA | 0.407
185 | ACCCGACC | 0.382
186 | CACCCAGC | 0.0106
187 | ATTATGGA | -0.154
188 | CTCGGTGC | 0.244
189 | CACTGCCA | -0.176
190 | GTTGCCAA | -0.164
191 | CATCTGTC | 0.0312
192 | CCGAGCAA | 0.406
193 | CATTTAGA | -0.00372
194 | GTTCTGAA | -0.216
195 | GCGAGGTA | -0.124
196 | AAGTCTTC | -0.108
197 | AGTCTCGC | -0.0759
198 | CAGGAAAG | -0.2
199 | CACTCGGA | 0.422
200 | GCGACCAA | -0.183

Row | Sequence | PBM E-score
201 | GAAGCCCA | -0.1
202 | GACGGATA | 0.385
203 | CTCGGCCA | 0.251
204 | ATTGACCC | 0.0534
205 | GCCCGGGA | 0.308
206 | GCTTCCTA | -0.0701
207 | ATGCTCGC | -0.239
208 | CCGAAGTC | 0.417
209 | CATCCAAA | -0.2
210 | CTCCCGAG | 0.445
211 | TACGAGAA | -0.113
212 | CAGATAGC | -0.0171
213 | CCGAGCGG | 0.431
214 | CACACTGG | -0.18
215 | CATTCCGA | 0.449
216 | CTGAGAGC | -0.138
217 | TCGGGGCA | 0.226
218 | CTGCAGTA | -0.353
219 | CGCCACAA | -0.0226

Reference: the supplement of paper PMC3334620
